These results are taken from PubChem BioAssay (Tox21).

A short description of test [1]: qHTS assay to identify small molecule agonists of the vitamin D receptor (VDR) signaling pathway - cell viability counter screen (AID 743224). Further: series mostly up to about 63 µM; nearly all actives have a fitted effect of over 50% in size. In a few lines:
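In parallel with the bla FRET readout, cytotoxicity toward VDR-bla cells after 16 h compound exposure was assessed by CellTiter-Glo, with luminescence recorded after a 30 min room-temperature incubation.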

A short description of test [2]: qHTS assay to identify small molecule antagonists of the vitamin D receptor (VDR) signaling pathway - cell viability counter screen (AID 743225). Further: nearly all actives have a fitted effect of over 50% in size. In a few lines: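 VDR-UAS-bla HEK 293T cells were plated and incubated 4 h at 37C, then dosed with compound plus 3 nM (final) 1-alpha,25-dihydroxyvitamin D3 for 16 h. After the 2 h beta-lactamase read, viability in the same wells was read as CellTiter-Glo luminescence after 30 min at room temperature.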

Test [3] can be described thus: qHTS assay to identify small molecule agonists of the NFkB signaling pathway (AID 1159509; active means well fitted curve in the direction sought with a large enough effect in the signal ratio in the repeat runs, not every such curve was filed as active; the % refers to the signal ratio; further: series mostly up to about 61 µM). In a few lines:
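Beta-lactamase reporter assay run in quantitative high-throughput format on an NF-kB-responsive ME-180 line, with 5 hr compound treatment and a FRET-based blue/green fluorescence readout.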

Test [4] can be described thus: qHTS assay to identify small molecule agonists of the NFkB signaling pathway - cell viability counter screen (AID 1159515; calls by dose curve; further: series mostly up to about 61 µM; nearly all actives have a fitted effect of over 55% in size). In a few lines: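 Plate 2,000 NFkB-bla ME-180 cells/well; incubate overnight. Add compounds, 5 hr at 37 C. Add FRET substrate, 1.5 hr RT. Add CellTiter-Glo, 30 min RT; read luminescence.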
A short description of test [5]: qHTS assay to identify small molecule agonists of the endoplasmic reticulum stress response signaling pathway (AID 1159516; active means well fitted activation curve with a large enough effect in the signal ratio in the repeat runs, not every such curve was filed as active; the % refers to the signal ratio). In a few lines: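 Beta-lactamase expression from the ER stress response element in HeLa reporter cells is quantified with the LiveBLAzer B/G FRET substrate, read at 405 nm excitation after 2 hr at room temperature, following 5 hr compound treatment at 37 C.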

Test [6] is described as follows: qHTS assay to identify small molecule agonists of the endoplasmic reticulum stress response signaling pathway - cell viability counter screen (AID 1159517; calls by dose curve; further: series mostly up to about 61 µM; nearly all actives have a fitted effect of over 50% in size). In a few lines: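 Steps: seed 1,500 ESRE-bla HeLa cells per well; incubate overnight at 37 C, 5% CO2; add compounds in DMSO for 5 hr; run FRET substrate 2 hr RT; add CellTiter-Glo, wait 30 min, read luminescence.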

The nature of test [7]: qHTS assay to identify small molecule antagonists of the retinoid-related orphan receptor gamma (ROR-gamma) signaling pathway - cell viability counter screen (AID 1159520). Further: nearly all actives have a fitted effect of over 50% in size. In a few lines: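 Tet-on ROR gamma CHO cells were given compounds for 2 hr, then doxycycline hyclate at 1 uM final, and incubated 16 hr at 37 C. Viability was measured as ATP content by CellTiter-Glo luminescence.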

Test [8] has as its target Nuclear receptor ROR-gamma (Homo sapiens) (UniProt P51449). As to the kind of experiment: qHTS assay to identify small molecule antagonists of the retinoid-related orphan receptor gamma (ROR-gamma) signaling pathway (AID 1159521; further: nearly all actives have a fitted effect of over 50% in size; further: potency means the concentration at half of the fitted maximal effect). In a few lines: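 Tet-on ROR-gamma CHO cells with ROR response element-luciferase reporter; compounds added 2 hr before 1 uM doxycycline induction, then 16 hr at 37 C. Antagonism scored as decreased ONE-Glo luminescence.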

Test [9] in a line: qHTS assay to identify small molecule agonists of the AP-1 signaling pathway - cell viability counter screen (AID 1159525; calls by dose curve; further: nearly all actives have a fitted effect of over 55% in size). In a few lines: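 Same-well cytotoxicity counter screen of the Tox21 10K library in ME-180 cells. The readout is ATP-dependent luminescence after 5 h compound treatment. Data are normalised to DMSO and tetra n-octyl ammonium bromide controls.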
The nature of test [10]: qHTS assay to identify small molecule agonists of the AP-1 signaling pathway (AID 1159526; calls by dose curve; further: potency means the concentration at half of the fitted maximal effect).

Inconclusive results are not listed. Values without a mark were called inactive. Calls of active or inactive are those of the source. Unless noted, the call rests on the fitted dose curve; in most records, active means well fitted curve in the direction sought with a large enough effect in the repeat runs; inconclusive means weak or mixed curves; inactive means no such curve, though single readings can be large; an effect the other way counts as inactive or inconclusive.

On to `CCCOC(C)=O`, for which the result in [1], in test [2], in test [3], in test [4], in test [5] and in [6] was inactive. Moreover, the result in test [9] was inactive. Moreover, the Potency result in test [7], in test [8] and in test [10] was “inactive” in each case.

As to `CCOC(C)OCC`, the outcome in test [1], in test [2], in test [3], in [4], in test [5] and in [6] was inactive. In [9], the compound was classed as inactive. Further, the Potency entry in [7], in test [8] and in test [10] was “inactive” in each case.

Turning to `O=C(C1CCCCC1)N1CC(=O)N2CCCc3ccccc3C2C1` (stereo not given), the compound was called inactive in [1], in [2], in test [3], in test [4], in test [5] and in test [6]. The compound was called inactive in test [9]. In addition, the Potency result in test [7], in test [8] and in test [10] was “inactive” each time.

For the compound `CC(C)Cc1nccs1`, the outcome in test [1], in [2], in [3], in test [4], in [5] and in test [6] was inactive. For the same compound, in [9], the call was inactive. The Potency entry in [7], in test [8] and in test [10] was “inactive” in each case.

`C=CC(O)CCCCC` (stereo not given): the compound was classed as inactive in [1], in test [2], in [3], in test [4], in [5] and in [6]. Moreover, the compound was classed as inactive in test [9]. The Potency entry in test [7], in [8] and in test [10] was “inactive” each time.

Turning to `Cc1cc(SC2=C(O)C[C@@](CCc3ccc(N)cc3)(C(C)C)OC2=O)c(C(C)(C)C)cc1CO`, the call in test [1], in test [2], in [3], in [4], in test [5] and in [6] was inactive. Besides, the outcome in test [9] was inactive. In addition, the Potency result in test [7], in [8] and in [10] was “inactive” in each case.

Turning to `O=C1C=CCCC1`, the call in test [1], in test [2], in test [3], in test [4], in test [5] and in test [6] was inactive. Moreover, the call in test [9] was inactive. In addition, the Potency result in [7], in [8] and in test [10] was “inactive” each time.

With `Clc1cc(Cl)c2c(c1)N=C1CCCCCN1C2`, the result in test [1], in [2], in [3], in test [4], in test [5] and in test [6] was inactive. For the same compound, the result in test [9] was inactive. Besides, the Potency result in [7], in test [8] and in test [10] was “inactive” each time.

With `CC(=O)S[C@H](C(=O)N[C@H]1Cc2ccccc2[C@H]2CCC[C@@H](C(=O)O)N2C1=O)C(C)C`, the compound was called inactive in [1], in [2], in [3], in [4], in test [5] and in [6]. For the same compound, the compound was called inactive in test [9]. Also, the Potency result in test [7], in [8] and in test [10] was “inactive” each time.

With `Nc1ncnc2c1ncn2[C@@H]1O[C@H](CO)[C@@H](O)[C@H]1O`, the outcome in test [1], in test [2], in test [3], in [4], in test [5] and in test [6] was inactive. For the same compound, the call in test [9] was inactive. Besides, the Potency entry in test [7], in test [8] and in [10] was “inactive” each time.

Take `O=C(O)c1ccncc1`: the compound was called inactive in test [1], in test [2], in [3], in [4], in test [5] and in test [6]. In addition, in test [9], the compound was classed as inactive. Moreover, the Potency entry in test [7], in test [8] and in test [10] was “inactive” in each case.

For `CCOc1ccc2c(c1)C(C)CC(C)(C)N2` (stereo not given), the compound was classed as inactive in [1], in test [2], in [3], in [4], in test [5] and in [6]. The outcome in [9] was inactive. For the same compound, the Potency entry in test [7], in [8] and in [10] was “inactive” each time.

For the compound `Cc1ccc(NC=O)c(C)c1`, the compound was called inactive in [1], in test [2], in [3], in [4], in [5] and in test [6]. Also, the result in [9] was inactive. The Potency entry in test [7], in test [8] and in test [10] was “inactive” each time.

As to `CCCC(=O)OCCC(C)C`, the call in [1], in test [2], in test [3], in test [4], in test [5] and in [6] was inactive. Besides, in [9], the outcome was inactive. The Potency result in [7], in test [8] and in [10] was “inactive” throughout.

On to `CCCC1CCOC(C)S1` (stereo not given), for which the call in [1], in test [2], in test [3], in test [4], in [5] and in test [6] was inactive. For the same compound, in test [9], the compound was called inactive. Moreover, the Potency result in test [7], in [8] and in [10] was “inactive” in each case.

For `O=C(O)c1c2ccccc2cc2ccccc12`, the result in test [1], in [2], in [3], in [4], in test [5] and in [6] was inactive. For the same compound, the outcome in test [9] was inactive. For the same compound, the Potency result in test [7] was “inactive”. Further, the values for the Potency in [8] and in test [10] were 13.6 µM (active) and 24.5 µM (active), respectively.

Consider `CCCc1ccc(OC)cc1`, for which the call in [1], in test [2], in [3], in test [4], in [5] and in test [6] was inactive. Besides, the call in test [9] was inactive. Moreover, the Potency result in test [7], in [8] and in test [10] was “inactive” in each case.

With `CCCC(=O)OCc1ccccc1`, the call in test [1], in test [2], in [3], in test [4], in test [5] and in test [6] was inactive. Moreover, in test [9], the result was inactive. The Potency entry in test [7], in [8] and in [10] was “inactive” throughout.

`C=CC(=O)NC(C)(C)C`: the compound was classed as inactive in [1], in test [2], in [3], in [4], in [5] and in [6]. In [9], the compound was called inactive. Further, the Potency result in test [7], in test [8] and in [10] was “inactive” each time.

With `CC(=O)CC/C=C(\C)CC/C=C(\C)CC/C=C(\C)CCC=C(C)C`, the call in test [1], in test [2], in test [3], in test [4], in test [5] and in test [6] was inactive. In addition, in test [9], the compound was called inactive. For the same compound, the Potency result in test [7], in [8] and in [10] was “inactive” each time.

With `O=C1c2ccccc2C(=O)c2c1ccc(O)c2O`, the call in test [1], in test [2], in test [3], in test [4], in test [5] and in test [6] was inactive. In test [9], the compound was classed as inactive. Besides, the Potency entry in [7], in test [8] and in test [10] was “inactive” throughout.

For the compound `O=P(c1ccccc1)(c1ccccc1)c1ccccc1`, the compound was called inactive in test [1], in test [2], in [3], in test [4], in test [5] and in test [6]. Further, the compound was called inactive in test [9]. Further, the Potency entry in test [7], in [8] and in test [10] was “inactive” each time.
